Several values for one entry are separate records, joined by “and”; a condition that tells them apart may be missing. Equal entries are not always repeated. Activity calls are given as the source filed them. Cut-off read from the data, not from the text of the source, unless noted: active = inhibition above about 80%; inactive = the rest.
Assay: growth inhibition, single agents and combos, HD-MB03, cell-based, BGB or cisplatin IC20 combos, synergistic combos for chromothripsis tumors (AID 1671455);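 note: 0% = vehicle DMSO and 100% = high DMSO as cytotoxic control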
Settings: HD-MB03 medulloblastoma cells, measured here: combo with BGB at IC20, at 0.5 µM, stronger effect = higher value

Structure (SMILES)	inhibition
COc1cc([C@@H]2c3cc4c(cc3[C@@H](O[C@@H]3O[C@@H]5CO[C@@H](c6cccs6)O[C@H]5[C@H](O)[C@H]3O)[C@H]3COC(=O)[C@H]23)OCO4)cc(OC)c1O	94.6% and 97.5%
N=c1ccn2c(n1)O[C@H]1[C@H](O)[C@@H](CO)O[C@H]12	84%
COc1cc(NS(C)(=O)=O)ccc1Nc1c2ccccc2nc2ccccc12	85.2% and 89.8%

Same assay, conditions: HD-MB03 medulloblastoma cells, measured here: combo with cisplatin at IC20, at 0.5 µM, stronger effect = higher value

Structure (SMILES)	inhibition
COc1cc([C@@H]2c3cc4c(cc3[C@@H](O[C@@H]3O[C@@H]5CO[C@@H](c6cccs6)O[C@H]5[C@H](O)[C@H]3O)[C@H]3COC(=O)[C@H]23)OCO4)cc(OC)c1O	96.6% and 99.1%
N=c1ccn2c(n1)O[C@H]1[C@H](O)[C@@H](CO)O[C@H]12	91.1%
COc1cc(NS(C)(=O)=O)ccc1Nc1c2ccccc2nc2ccccc12	93.1% and 93.7%

Assay: growth inhibition, single agents and combos, UWB1.289, cell-based, BGB or cisplatin combos, synergistic combos for chromothripsis tumors (AID 1671456);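 note: cells exposed to compound for four days; 0% = vehicle DMSO and 100% = killing by high DMSO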
Settings: UWB1.289 ovarian carcinoma cells, at 0.5 µM, stronger effect = higher value

Structure (SMILES)	inhibition
COc1cc([C@@H]2c3cc4c(cc3[C@@H](O[C@@H]3O[C@@H]5CO[C@@H](c6cccs6)O[C@H]5[C@H](O)[C@H]3O)[C@H]3COC(=O)[C@H]23)OCO4)cc(OC)c1O	18.6% (inactive) and 46.3% (inactive)
N=c1ccn2c(n1)O[C@H]1[C@H](O)[C@@H](CO)O[C@H]12	1.85% (inactive)
COc1cc(NS(C)(=O)=O)ccc1Nc1c2ccccc2nc2ccccc12	34.8% (inactive) and 27.8% (inactive)

Same assay, conditions: UWB1.289 ovarian carcinoma cells, measured here: inhibition with BGB combination, at 0.05 µM, stronger effect = higher value

Structure (SMILES)	inhibition
COc1cc([C@@H]2c3cc4c(cc3[C@@H](O[C@@H]3O[C@@H]5CO[C@@H](c6cccs6)O[C@H]5[C@H](O)[C@H]3O)[C@H]3COC(=O)[C@H]23)OCO4)cc(OC)c1O	-23.8% and 2.23%
N=c1ccn2c(n1)O[C@H]1[C@H](O)[C@@H](CO)O[C@H]12	-40.2%
COc1cc(NS(C)(=O)=O)ccc1Nc1c2ccccc2nc2ccccc12	-10.9% and -18.9%

Same assay, conditions: UWB1.289 ovarian carcinoma cells, measured here: inhibition with cisplatin combination, at 0.05 µM, stronger effect = higher value

Structure (SMILES)	inhibition
COc1cc([C@@H]2c3cc4c(cc3[C@@H](O[C@@H]3O[C@@H]5CO[C@@H](c6cccs6)O[C@H]5[C@H](O)[C@H]3O)[C@H]3COC(=O)[C@H]23)OCO4)cc(OC)c1O	-2.66% and 12.3%
N=c1ccn2c(n1)O[C@H]1[C@H](O)[C@@H](CO)O[C@H]12	-14.8%
COc1cc(NS(C)(=O)=O)ccc1Nc1c2ccccc2nc2ccccc12	5.17% and -0.785%

Assay: growth inhibition, single agents and combos, LFS_MB_2R, cell-based, cisplatin combos, synergistic combos for chromothripsis tumors (AID 1671457);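 note: cells exposed to compound for four days before readout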
Settings: LFS_MB_2R medulloblastoma cells, at 0.5 µM, stronger effect = higher value

Structure (SMILES)	inhibition
COc1cc([C@@H]2c3cc4c(cc3[C@@H](O[C@@H]3O[C@@H]5CO[C@@H](c6cccs6)O[C@H]5[C@H](O)[C@H]3O)[C@H]3COC(=O)[C@H]23)OCO4)cc(OC)c1O	-16.4% (inactive) and -13.1% (inactive)
N=c1ccn2c(n1)O[C@H]1[C@H](O)[C@@H](CO)O[C@H]12	-10.7% (inactive)
COc1cc(NS(C)(=O)=O)ccc1Nc1c2ccccc2nc2ccccc12	-7.33% (inactive) and -4.82% (inactive)

Same assay, conditions: LFS_MB_2R medulloblastoma cells, measured here: combination with cisplatin, at 0.5 µM, stronger effect = higher value

Structure (SMILES)	inhibition
COc1cc([C@@H]2c3cc4c(cc3[C@@H](O[C@@H]3O[C@@H]5CO[C@@H](c6cccs6)O[C@H]5[C@H](O)[C@H]3O)[C@H]3COC(=O)[C@H]23)OCO4)cc(OC)c1O	-12.1% and -0.448%
N=c1ccn2c(n1)O[C@H]1[C@H](O)[C@@H](CO)O[C@H]12	6.24%
COc1cc(NS(C)(=O)=O)ccc1Nc1c2ccccc2nc2ccccc12	-3.1% and -25.3%

Same assay, conditions: LFS_MB_2R medulloblastoma cells, measured here: combination with cisplatin, at 5 µM, stronger effect = higher value

Structure (SMILES)	inhibition
COc1cc([C@@H]2c3cc4c(cc3[C@@H](O[C@@H]3O[C@@H]5CO[C@@H](c6cccs6)O[C@H]5[C@H](O)[C@H]3O)[C@H]3COC(=O)[C@H]23)OCO4)cc(OC)c1O	-6.88% and 18.4%
N=c1ccn2c(n1)O[C@H]1[C@H](O)[C@@H](CO)O[C@H]12	44.7%
COc1cc(NS(C)(=O)=O)ccc1Nc1c2ccccc2nc2ccccc12	21% and 20.3%

Assay: growth inhibition, MDA-MB-436, cell-based, BGB or cisplatin combos, synergistic combos for chromothripsis tumors (AID 1671458; call rule not given here;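 note: cells exposed for 96 hours; 0% = vehicle DMSO and 100% = killing by high DMSO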)
Settings: MDA-MB-436 breast carcinoma growth inhibition, drug combinations; at 0.5 µM; stronger effect = higher value

Structure (SMILES)	inhibition
COc1cc([C@@H]2c3cc4c(cc3[C@@H](O[C@@H]3O[C@@H]5CO[C@@H](c6cccs6)O[C@H]5[C@H](O)[C@H]3O)[C@H]3COC(=O)[C@H]23)OCO4)cc(OC)c1O	49.3% (inactive) and 53.1% (inactive)
N=c1ccn2c(n1)O[C@H]1[C@H](O)[C@@H](CO)O[C@H]12	14% (inactive)
COc1cc(NS(C)(=O)=O)ccc1Nc1c2ccccc2nc2ccccc12	43.4% (inactive) and 40.4% (inactive)

Same assay, conditions: MDA-MB-436 breast carcinoma growth inhibition, drug combinations; measured here: BGB combination; at 0.5 µM; stronger effect = higher value

Structure (SMILES)	inhibition
COc1cc([C@@H]2c3cc4c(cc3[C@@H](O[C@@H]3O[C@@H]5CO[C@@H](c6cccs6)O[C@H]5[C@H](O)[C@H]3O)[C@H]3COC(=O)[C@H]23)OCO4)cc(OC)c1O	36% and 34.4%
N=c1ccn2c(n1)O[C@H]1[C@H](O)[C@@H](CO)O[C@H]12	5.47%
COc1cc(NS(C)(=O)=O)ccc1Nc1c2ccccc2nc2ccccc12	27.5% and 21.1%

Same assay, conditions: MDA-MB-436 breast carcinoma growth inhibition, drug combinations; measured here: BGB combination; at 5 µM; stronger effect = higher value

Structure (SMILES)	inhibition
COc1cc([C@@H]2c3cc4c(cc3[C@@H](O[C@@H]3O[C@@H]5CO[C@@H](c6cccs6)O[C@H]5[C@H](O)[C@H]3O)[C@H]3COC(=O)[C@H]23)OCO4)cc(OC)c1O	73.1% and 71.2%
N=c1ccn2c(n1)O[C@H]1[C@H](O)[C@@H](CO)O[C@H]12	33.7%
COc1cc(NS(C)(=O)=O)ccc1Nc1c2ccccc2nc2ccccc12	55% and 42.6%

From PubChem BioAssay
